# Screening data (PubChem BioAssay)
# T cruzi growth-1: T. cruzi intracellular proliferation inhibitors, primary screen, cell-based, beta-gal Tulahuen parasites, NIH3T3 host, luminescence. T. cruzi beta-gal in NIH3T3, GalScreen luminescence, 90 h. inhibition, % at 8.34 µM. 77,000 tested, 5.9% active;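 active = mean inhibition above about 93%, with at least 55% of replicates each passing it, limit read from the data, passing the limit was not always enough; inconclusive = only one of those two conditions holds; inactive = neither condition holds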
# C diff growth: C. difficile growth inhibitors, primary screen, HTS. Clostridium difficile clinical isolate growth, OD600, 24 h; hits give low values. growth activity, negative = inhibition, % at 16 µg/mL (by protocol). 86,000 tested, 0.25% active. AID 1259249, 2017;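 active = mean growth activity at or below -80% and every replicate also at or below -80%; inconclusive = mean at or below -80% but some replicate above -80%; inactive = mean growth activity above -80%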
# T cruzi growth-2: T. cruzi intracellular proliferation inhibitors, confirmation, cell-based, NIH3T3 host, beta-gal parasite, luminescence, cherry-pick; shares compounds with T cruzi growth-1; T. cruzi beta-gal in NIH3T3, GalScreen luminescence, 90 h; inhibition, % at 8.35 µM; 5,600 tested, 72% active; AID 651739, 2012;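 active = mean replicate inhibition above about 95% and at least 55% of replicates individually reaching it, limit read from the data; inconclusive = only one of the two criteria is met; inactive = neither criterion is met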
# T cruzi growth-3: inhibitors of intracellular T. cruzi replication, confirmation, NIH3T3 host cells, beta-gal parasites, cherry-pick, set 2 | inhibition, % at 2.09 µM | AID 651740, 2012 | T. cruzi beta-gal in NIH3T3, GalScreen luminescence, 90 h | shares compounds with T cruzi growth-1 | 5,600 tested, 21% active;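 active = mean inhibition above about 95%, with at least 55% of replicates also reaching it, limit read from the data; inconclusive = meets just one of the two conditions; inactive = meets neither condition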
# NIH3T3 tox: cytotoxicity in mouse NIH/3T3 fibroblasts, confirmation, cytotoxicity control for T. cruzi proliferation inhibitor project, cell-based, cherry-pick, single point. shares compounds with T cruzi growth-1. cytotoxicity (signal decrease), % at 8.35 µM. NIH/3T3 viability, CellTiter-Glo ATP luminescence, 90 h. 5,600 tested, 14% active;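 active = mean signal decrease across replicates above about 35% based on untreated-well scatter, with enough replicates individually passing, limit read from the data; inconclusive = no rule stated though some were filed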
# NIH3T3 tox 2: NIH/3T3 fibroblast cytotoxicity, confirmation, cytotoxicity control, cell-based, cherry-pick, single point, set 2 | inhibition, % at 24.9 µM | NIH/3T3 viability, CellTiter-Glo ATP luminescence, 90 h | 5,600 tested, 56% active | shares compounds with T cruzi growth-1;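 active = mean loss of cell viability signal at or above a set limit, and enough replicates individually reaching it; inconclusive = meets only the mean limit or only the replicate share; inactive = meets neither condition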
# Numbers stand for hits; - = inactive; ? = inconclusive; . = no result given. The full list was thinned out, with hits kept by preference.
SMILES,T cruzi growth-1,C diff growth,T cruzi growth-2,T cruzi growth-3,NIH3T3 tox,NIH3T3 tox 2
Cc1cccc(S(=O)(=O)N2C[C@@H]3[C@H](c4ccccc42)[C@H](CO)N3Cc2ccc3c(c2)OCO3)c1,109,-,101,108,-,-
COc1cccc(S(=O)(=O)N2CCCCN3[C@H](CO)[C@@H](c4ccc(C#CC(C)C)cc4)[C@H]3C2)c1,-,-,.,.,.,.
CCCC#Cc1ccc([C@@H]2[C@@H](C#N)N(C(=O)C3CCC3)[C@@H]2CO)cc1,99,-,99,-,-,33
COc1ccc(-c2ccc3c(c2)O[C@H](CN(C)Cc2cccnc2)[C@H](C)CN([C@H](C)CO)S3(=O)=O)cc1,.,-,.,.,.,.
CCCNC(=O)Nc1ccc2c(c1)C(=O)N(C)C[C@H](OC)[C@@H](C)CN(C)[C@H](C)CO2,-,-,.,.,.,.
Cc1ccccc1S(=O)(=O)N(C)C[C@@H]1OCc2ccccc2-c2c(n(C)c3ccccc23)C(=O)N([C@@H](C)CO)C[C@@H]1C,-,.,.,.,.,.
C[C@H](CO)N1C[C@H](C)[C@H](CN(C)Cc2ccccn2)Oc2cc(-c3ccncc3)ccc2S1(=O)=O,106,-,-,-,-,-
O=C(C1CCCC1)N1CCCCN2[C@H](CO)[C@@H](c3ccc(C#CC4CC4)cc3)[C@H]2C1,109.1,-,107.5,-,-,48.9
C[C@@H]1CCCCO[C@@H](CN(C)Cc2ccc(Cl)c(Cl)c2)[C@H](C)CN([C@H](C)CO)C(=O)c2cc(NS(=O)(=O)c3cccs3)ccc2O1,?,-,109.1,113.3,-,106.6
Cc1ccc(S(=O)(=O)N(C)C[C@H]2Oc3c(NC(=O)C4CCOCC4)cccc3C(=O)N([C@H](C)CO)C[C@@H]2C)cc1,-,-,.,.,.,.
COc1ccc(CN(C)C[C@@H]2OCCCC[C@H](C)Oc3ccc(NC(=O)Nc4ccc5c(c4)OCO5)cc3C(=O)N([C@@H](C)CO)C[C@@H]2C)cc1,102,.,100,-,68,80
CCC(=O)N1C[C@@H](C)[C@H](OC)CN(C)C(=O)c2cc(NC(=O)Nc3ccc(Cl)cc3)ccc2OC[C@@H]1C,-,.,.,.,.,.
C[C@@H]1CN([C@H](C)CO)C(=O)c2cc(NS(C)(=O)=O)ccc2O[C@@H](C)CCCCO[C@H]1CN(C)S(=O)(=O)c1ccccc1,-,-,.,.,.,.
Cc1ccccc1-c1ccc([C@H]2[C@H](CO)N3CCCCN(C(=O)Nc4ccccc4)C[C@@H]23)cc1,-,-,.,.,.,.
C[C@@H]1CCCCO[C@H](CN(C)Cc2ccncc2)[C@@H](C)CN([C@@H](C)CO)C(=O)c2cc(NS(=O)(=O)c3cccs3)ccc2O1,-,-,.,.,.,.
CN1CCCCN2[C@H](CO)[C@@H](c3ccc(C#Cc4ccccc4F)cc3)[C@@H]2C1,-,-,.,.,.,.
C[C@H]1CN([C@@H](C)CO)C(=O)CCCn2cc(nn2)CO[C@@H]1CN(C)C(=O)c1ccc(N2CCN(C)CC2)cc1,-,-,.,.,.,.
Cc1ccc(S(=O)(=O)Nc2ccc3c(c2)C(=O)N([C@@H](C)CO)C[C@H](C)[C@H](CN(C)S(=O)(=O)c2ccc(C)cc2)OCCCC[C@@H](C)O3)cc1,-,.,.,.,.,.
C[C@@H]1CCCCO[C@H](CN(C)C(=O)Nc2ccc(F)cc2)[C@H](C)CN([C@H](C)CO)C(=O)c2cc(NS(=O)(=O)c3ccc(Cl)cc3)ccc2O1,.,-,.,.,.,.
C[C@H](CO)N1C[C@H](C)[C@@H](CN(C)C(=O)CC2CC2)Oc2cc(-c3ccncc3)ccc2S1(=O)=O,-,-,.,.,.,.
C[C@H](CO)N1C[C@H](C)[C@@H](CN(C)Cc2cncnc2)Oc2cc(-c3ccncc3)ccc2S1(=O)=O,100.5,-,103.6,?,-,40.8
COc1ccc(S(=O)(=O)N(C)C[C@@H]2Oc3c(NC(=O)c4nc5ccccc5s4)cccc3C(=O)N([C@H](C)CO)C[C@@H]2C)cc1,112,-,99,111,38,51
CCC(=O)N1CC[C@H]2[C@H](CO)Nc3ccc(C#Cc4ccc(OC)cc4)cc3[C@H]21,.,-,.,.,.,.
COc1cccc(S(=O)(=O)N[C@H]2C=C[C@@H](CC(=O)NC3CCC3)O[C@@H]2CO)c1,-,-,.,.,.,.
